According to PubChem BioAssay (EPA / NIEHS):
Several values for one entry are separate records, joined by “and”; a condition that tells them apart may be missing. Equal values may be shown once. Inconclusive results are not listed. The source holds several records for some structures; these can differ, active in one and inactive in another. Activity calls are given as the source filed them. Rule for the calls, unless noted: active = hit-call score of the fitted dose curve at least 0.9, where 1 is the maximum; inactive = score below 0.9.

Assays:
[1] = ATG_NFI_CIS: Attagene CIS-FACTORIAL HepG2 Assay for human Nuclear Factor I (NFI) (AID 2282989); conditions: HepG2 cis-regulatory reporter, NFI response element transcription; actives raise or lower the signal
Summary of the method: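 HepG2 cells transiently transfected with cis-element-driven multiplexed reporter transcription units, dosed for 24 h. Reporter mRNA quantified by RT-PCR, fluorescent labelling, HpaI digestion and capillary electrophoresis; bidirectional fit versus DMSO baseline.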

[2] = target: Myc proto-oncogene protein (Homo sapiens) (UniProt P01106); assay: ATG_Myc_CIS: Attagene CIS-FACTORIAL HepG2 Assay for human Myelocytomatosis (Myc) Proto-Oncogene Transcription Factor (AID 2282990); conditions: HepG2, Attagene cis-reporter transcription factor activity; actives raise or lower the signal
Myc proto-oncogene protein (Homo sapiens), sequence (P01106 whole entry, looked up): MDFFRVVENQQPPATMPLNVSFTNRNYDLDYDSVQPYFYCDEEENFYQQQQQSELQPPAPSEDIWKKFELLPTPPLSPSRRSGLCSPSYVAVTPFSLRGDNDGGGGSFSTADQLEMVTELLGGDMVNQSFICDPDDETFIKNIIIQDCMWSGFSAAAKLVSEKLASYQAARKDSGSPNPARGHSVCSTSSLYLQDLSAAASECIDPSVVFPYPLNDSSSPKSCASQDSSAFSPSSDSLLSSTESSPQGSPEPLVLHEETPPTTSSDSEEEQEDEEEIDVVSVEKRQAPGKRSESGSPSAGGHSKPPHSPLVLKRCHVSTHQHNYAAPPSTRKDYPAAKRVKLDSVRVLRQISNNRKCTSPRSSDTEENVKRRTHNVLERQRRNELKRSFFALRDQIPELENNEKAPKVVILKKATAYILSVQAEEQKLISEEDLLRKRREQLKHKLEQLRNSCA
Summary of the method: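 HepG2 cells transiently transfected with multiple cis-promoter-driven reporter transcription units, so endogenous TF activity is read. After 24 h compound exposure, reporter mRNA was quantified by RT-PCR, 6-FAM labelling, HpaI digestion and capillary electrophoresis; bidirectional fit versus DMSO.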

[3] = ATG_NF_kB_CIS: Attagene CIS-FACTORIAL HepG2 Assay for human Nuclear Factor Kappa B (NF-kB) (AID 2282991); conditions: HepG2 Attagene cis-factorial NF-kB reporter mRNA; actives raise or lower the signal
Summary of the method: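 Read-out: reporter transcript levels quantified by RT-PCR plus capillary electrophoresis of 6-FAM-labelled, HpaI-cut fragments. Transfected HepG2 cells, 24 h compound exposure, endogenous NF-kB-driven cis element; gain or loss scored versus DMSO.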

[4] = ATG_NRF2_ARE_CIS: Attagene CIS-FACTORIAL HepG2 Assay for human Nuclear Factor Erythroid 2 Related Factor 2 (NFR2) response to Antioxidant Response Elements (ARE) (AID 2282992); conditions: HepG2 Attagene ARE/NRF2 reporter, transcription factor activity; actives raise or lower the signal;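 for AC50: reporter mRNA level measured by RT-PCR and capillary electrophoresis fluorescence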
Summary of the method: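 Cis-factorial assay: transfected HepG2 reporter library, 24 h dosing, mRNA readout via RT-PCR/CE; DMSO-referenced bidirectional analysis.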

[5] = ATG_Oct_MLP_CIS: Attagene CIS-FACTORIAL HepG2 Assay for human Octamer-Binding Transcription Factor (Oct) (AID 2282993); conditions: HepG2 Attagene cis-factorial Oct reporter, mRNA; actives raise or lower the signal
Summary of the method: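 HepG2 cells transiently transfected with cis-promoter-driven multiplexed reporter transcription units, dosed for 24 h. Reporter mRNA quantified by RT-PCR, fluorescent labelling, HpaI digestion and capillary electrophoresis; bidirectional fits versus DMSO baseline.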

[6] = target: Cellular tumor antigen p53 (Homo sapiens) (UniProt P04637); assay: ATG_p53_CIS: Attagene CIS-FACTORIAL HepG2 Assay for human p53 Transcription Factor (AID 2282994); conditions: HepG2 p53 cis-element reporter, Attagene mRNA; actives raise or lower the signal
Cellular tumor antigen p53 (Homo sapiens), sequence (P04637 whole entry, looked up): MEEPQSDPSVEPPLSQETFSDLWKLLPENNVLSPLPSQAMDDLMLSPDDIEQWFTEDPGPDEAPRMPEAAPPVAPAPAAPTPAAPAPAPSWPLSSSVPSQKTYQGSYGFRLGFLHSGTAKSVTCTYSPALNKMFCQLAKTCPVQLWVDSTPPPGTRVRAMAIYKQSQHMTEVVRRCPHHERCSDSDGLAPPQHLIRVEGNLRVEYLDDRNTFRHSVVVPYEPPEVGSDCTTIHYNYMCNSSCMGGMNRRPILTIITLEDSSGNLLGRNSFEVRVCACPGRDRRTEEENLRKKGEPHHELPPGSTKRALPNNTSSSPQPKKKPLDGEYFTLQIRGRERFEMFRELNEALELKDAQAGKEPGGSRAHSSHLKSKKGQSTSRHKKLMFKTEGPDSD
Summary of the method: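 Using HepG2 hepatoma cells carrying cis-acting multiplexed reporters, mRNA induction is detected after a 24 h exposure. Gain- and loss-of-signal responses are fitted relative to DMSO-treated cells.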

[7] = target: human Peroxisome Proliferator-activated Receptor alpha (PPARa), PPARA (gene 5465) (UniProt Q07869); assay: ATG_PPARa_TRANS: Attagene TRANS-FACTORIAL HepG2 Assay for human Peroxisome Proliferator-activated Receptor alpha (PPARa) (AID 2283001; active = hit-call score of the fitted dose curve at least 0.9, where 1 is the maximum)
human Peroxisome Proliferator-activated Receptor alpha (PPARa), PPARA (gene 5465), sequence (Q07869 whole entry, looked up, the tested form may be a part): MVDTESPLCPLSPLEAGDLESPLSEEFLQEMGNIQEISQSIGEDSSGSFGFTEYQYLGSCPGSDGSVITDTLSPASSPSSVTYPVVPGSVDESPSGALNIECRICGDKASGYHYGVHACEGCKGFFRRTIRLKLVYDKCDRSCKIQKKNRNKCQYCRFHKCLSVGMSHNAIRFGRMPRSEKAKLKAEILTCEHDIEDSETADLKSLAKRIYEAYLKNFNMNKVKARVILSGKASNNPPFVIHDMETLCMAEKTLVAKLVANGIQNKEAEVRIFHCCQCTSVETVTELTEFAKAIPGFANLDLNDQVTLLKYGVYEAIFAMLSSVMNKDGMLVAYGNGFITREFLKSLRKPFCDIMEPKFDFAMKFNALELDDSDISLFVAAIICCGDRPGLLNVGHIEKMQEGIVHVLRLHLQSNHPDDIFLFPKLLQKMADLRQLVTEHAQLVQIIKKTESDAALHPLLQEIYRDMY
Summary of the method: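 HepG2 cells transiently transfected with multiplexed GAL4-UAS reporter units and chimeric NR-Gal4 constructs were dosed for 24 h. Reporter mRNA was measured by RT-PCR with fluorescent labelling and capillary electrophoresis; gain of signal fitted against DMSO.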

[8] = target: human Peroxisome Proliferator-activated Receptor delta (PPARd), PPARD (gene 5467) (UniProt Q03181); assay: ATG_PPARd_TRANS: Attagene TRANS-FACTORIAL HepG2 Assay for human Peroxisome Proliferator-activated Receptor delta (PPARd) (AID 2283002; active = hit-call score of the fitted dose curve at least 0.9, where 1 is the maximum)
human Peroxisome Proliferator-activated Receptor delta (PPARd), PPARD (gene 5467), sequence (Q03181 whole entry, looked up, the tested form may be a part): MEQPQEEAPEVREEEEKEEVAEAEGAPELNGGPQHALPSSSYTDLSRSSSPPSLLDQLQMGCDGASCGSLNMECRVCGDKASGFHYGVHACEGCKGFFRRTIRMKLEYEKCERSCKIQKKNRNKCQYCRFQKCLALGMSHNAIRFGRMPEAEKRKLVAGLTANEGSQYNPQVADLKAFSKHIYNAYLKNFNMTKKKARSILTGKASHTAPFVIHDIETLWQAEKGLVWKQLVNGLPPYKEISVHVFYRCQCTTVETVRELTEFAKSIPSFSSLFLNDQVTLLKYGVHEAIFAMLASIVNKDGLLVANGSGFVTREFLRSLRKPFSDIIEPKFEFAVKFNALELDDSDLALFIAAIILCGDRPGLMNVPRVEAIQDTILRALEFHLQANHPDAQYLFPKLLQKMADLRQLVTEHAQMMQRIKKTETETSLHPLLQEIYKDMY
Summary of the method: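 HepG2 cells transiently transfected with multiplexed GAL4-UAS reporter units and exogenous chimeric NR-Gal4 proteins; 24 h compound exposure. Reporter mRNA measured by RT-PCR, 6-FAM labelling, HpaI digestion and capillary electrophoresis; gain of signal versus DMSO.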

[9] = target: Nuclear receptor subfamily 1 group I member 2 (Homo sapiens) (UniProt O75469); assay: ATG_PXR_TRANS: Attagene TRANS-FACTORIAL HepG2 Assay for human Pregnane X Receptor (PXR) (AID 2283008; active = hit-call score of the fitted dose curve at least 0.9, where 1 is the maximum)
Nuclear receptor subfamily 1 group I member 2 (Homo sapiens), sequence (O75469 whole entry, looked up, the tested form may be a part): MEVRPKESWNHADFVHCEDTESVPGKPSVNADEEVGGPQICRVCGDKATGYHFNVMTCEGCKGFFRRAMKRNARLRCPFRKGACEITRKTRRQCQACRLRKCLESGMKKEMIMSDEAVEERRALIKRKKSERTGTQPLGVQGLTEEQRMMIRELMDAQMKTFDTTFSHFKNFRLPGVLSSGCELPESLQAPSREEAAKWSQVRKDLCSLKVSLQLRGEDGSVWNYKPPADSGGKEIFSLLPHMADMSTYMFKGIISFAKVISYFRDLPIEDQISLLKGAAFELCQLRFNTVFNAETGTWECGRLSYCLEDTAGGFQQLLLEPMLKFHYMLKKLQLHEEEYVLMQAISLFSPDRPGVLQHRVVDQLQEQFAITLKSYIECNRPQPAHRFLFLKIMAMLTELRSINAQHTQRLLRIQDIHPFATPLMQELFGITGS
Summary of the method: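 Fluorescence intensity of FAM-labelled, HpaI-digested reporter amplicons, separated by capillary electrophoresis, quantifies induction. HepG2 cells with PXR-Gal4 trans-reporter system were exposed 24 h; DMSO defines baseline.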

[10] = target: Peroxisome proliferator-activated receptor gamma (Homo sapiens) (UniProt P37231); assay: ATG_PPARg_TRANS: Attagene TRANS-FACTORIAL HepG2 Assay for human Peroxisome Proliferator-activated Receptor-gamma (PPARg) (AID 2283007; active = hit-call score of the fitted dose curve at least 0.9, where 1 is the maximum)
Peroxisome proliferator-activated receptor gamma (Homo sapiens), sequence (P37231 whole entry, looked up, the tested form may be a part): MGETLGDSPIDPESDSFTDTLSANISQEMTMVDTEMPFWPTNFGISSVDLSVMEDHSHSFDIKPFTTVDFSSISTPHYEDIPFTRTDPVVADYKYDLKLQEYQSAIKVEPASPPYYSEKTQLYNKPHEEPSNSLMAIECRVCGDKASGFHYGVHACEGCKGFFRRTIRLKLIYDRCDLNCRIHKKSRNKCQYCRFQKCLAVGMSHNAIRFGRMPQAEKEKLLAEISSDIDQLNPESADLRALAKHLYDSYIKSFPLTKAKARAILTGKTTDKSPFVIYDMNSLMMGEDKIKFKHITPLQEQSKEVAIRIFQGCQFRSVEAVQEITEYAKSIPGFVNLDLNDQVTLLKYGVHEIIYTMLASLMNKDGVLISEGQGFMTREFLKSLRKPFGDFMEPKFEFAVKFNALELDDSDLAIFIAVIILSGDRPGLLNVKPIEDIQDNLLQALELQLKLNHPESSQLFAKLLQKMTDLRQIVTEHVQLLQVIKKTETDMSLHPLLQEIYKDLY
Summary of the method: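 Read-out: reporter mRNA induction, detected by fluorescence after RT-PCR and capillary electrophoresis. Transiently transfected human HepG2 liver cells carrying a chimeric NR-Gal4 construct were dosed for 24 h; activity was fitted upward relative to DMSO.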

[11] = target: human Retinoic Acid Receptor gamma (RARg), RARG (gene 5916) (UniProt P13631); assay: ATG_RARg_TRANS: Attagene TRANS-FACTORIAL HepG2 Assay for human Retinoic Acid Receptor gamma (RARg) (AID 2283009; active = hit-call score of the fitted dose curve at least 0.9, where 1 is the maximum;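 for AC50: AC50 is for reporter induction above DMSO meaning RARg activation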)
human Retinoic Acid Receptor gamma (RARg), RARG (gene 5916), sequence (P13631 whole entry, looked up, the tested form may be a part): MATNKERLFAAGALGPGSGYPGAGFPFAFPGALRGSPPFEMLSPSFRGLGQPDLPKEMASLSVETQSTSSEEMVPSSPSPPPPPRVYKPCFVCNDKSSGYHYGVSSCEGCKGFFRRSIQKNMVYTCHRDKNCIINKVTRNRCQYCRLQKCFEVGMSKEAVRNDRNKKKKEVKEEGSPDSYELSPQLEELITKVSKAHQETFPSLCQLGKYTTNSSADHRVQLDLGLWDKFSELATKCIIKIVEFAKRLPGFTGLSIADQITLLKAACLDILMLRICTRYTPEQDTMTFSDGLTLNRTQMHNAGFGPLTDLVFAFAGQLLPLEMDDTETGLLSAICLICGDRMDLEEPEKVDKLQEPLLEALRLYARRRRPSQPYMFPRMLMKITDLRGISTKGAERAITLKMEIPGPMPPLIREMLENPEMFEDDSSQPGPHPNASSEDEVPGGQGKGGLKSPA
Summary of the method: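 HepG2 cells transiently transfected with multiplexed reporter units expressing chimeric RARg-GAL4 and GAL4-UAS-driven reporters; 24 h compound exposure. Reporter mRNA quantified by RT-PCR with fluorescent labelling and capillary electrophoresis; gain-of-signal fitted relative to DMSO baseline.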

[12] = target: human RAR-related Orphan Receptor beta (RORb), RORB (gene 6096) (UniProt Q92753); assay: ATG_RORb_TRANS: Attagene TRANS-FACTORIAL HepG2 Assay for human RAR-related Orphan Receptor beta (RORb) (AID 2283010; active = hit-call score of the fitted dose curve at least 0.9, where 1 is the maximum)
human RAR-related Orphan Receptor beta (RORb), RORB (gene 6096), sequence (Q92753 whole entry, looked up, the tested form may be a part): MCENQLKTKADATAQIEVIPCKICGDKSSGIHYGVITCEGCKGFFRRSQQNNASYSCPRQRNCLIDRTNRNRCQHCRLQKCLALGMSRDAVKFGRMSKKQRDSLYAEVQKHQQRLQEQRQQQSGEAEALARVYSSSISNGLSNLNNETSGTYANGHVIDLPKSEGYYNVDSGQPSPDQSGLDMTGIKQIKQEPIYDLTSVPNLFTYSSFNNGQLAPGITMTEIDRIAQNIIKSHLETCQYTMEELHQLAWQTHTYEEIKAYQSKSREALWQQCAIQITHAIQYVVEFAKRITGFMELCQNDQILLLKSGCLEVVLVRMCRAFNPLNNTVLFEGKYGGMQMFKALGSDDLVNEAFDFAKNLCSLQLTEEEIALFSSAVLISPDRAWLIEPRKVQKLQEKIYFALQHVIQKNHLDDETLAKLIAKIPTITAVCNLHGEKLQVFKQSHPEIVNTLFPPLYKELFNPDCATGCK
Summary of the method: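 HepG2 cells were transiently transfected with multiplexed GAL4-UAS reporter units expressing chimeric nuclear receptor–GAL4 proteins, then dosed for 24 h. Reporter mRNA was quantified by RT-PCR with fluorescent labelling and capillary electrophoresis; gain of signal was fitted relative to DMSO.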

[13] = target: Retinoic acid receptor alpha (Homo sapiens) (UniProt P10276); assay: ATG_RARa_TRANS: Attagene TRANS-FACTORIAL HepG2 Assay for human Retinoic Acid Receptor alpha (RARa) (AID 2283005; active = hit-call score of the fitted dose curve at least 0.9, where 1 is the maximum)
Retinoic acid receptor alpha (Homo sapiens), sequence (P10276 whole entry, looked up, the tested form may be a part): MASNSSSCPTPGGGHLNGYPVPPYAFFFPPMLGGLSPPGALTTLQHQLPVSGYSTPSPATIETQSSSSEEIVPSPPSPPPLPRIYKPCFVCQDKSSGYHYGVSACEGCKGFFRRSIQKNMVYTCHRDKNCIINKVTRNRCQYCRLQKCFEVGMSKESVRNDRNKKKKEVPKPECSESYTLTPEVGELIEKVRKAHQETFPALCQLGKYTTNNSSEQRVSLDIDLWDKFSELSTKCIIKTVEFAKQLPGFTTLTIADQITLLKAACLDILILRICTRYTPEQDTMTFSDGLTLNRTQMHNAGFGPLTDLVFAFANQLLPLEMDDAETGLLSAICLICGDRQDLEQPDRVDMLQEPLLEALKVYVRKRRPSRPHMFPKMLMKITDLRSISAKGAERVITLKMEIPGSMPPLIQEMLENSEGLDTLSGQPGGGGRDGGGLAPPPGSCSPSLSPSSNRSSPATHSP
Summary of the method: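 HepG2 cells transiently transfected with multiple reporter units expressing chimeric RARα-GAL4 fusion, with GAL4-UAS-driven reporters. After 24 h compound exposure, reporter mRNA induction quantified by RT-PCR and capillary electrophoresis with fluorescent labeling; gain-of-signal fitted relative to DMSO control.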

[14] = target: human Retinoic Acid Receptor beta (RARb), RARB (gene 5915) (UniProt P10826); assay: ATG_RARb_TRANS: Attagene TRANS-FACTORIAL HepG2 Assay for human Retinoic Acid Receptor beta (AID 2283004; active = hit-call score of the fitted dose curve at least 0.9, where 1 is the maximum)
human Retinoic Acid Receptor beta (RARb), RARB (gene 5915), sequence (P10826 whole entry, looked up): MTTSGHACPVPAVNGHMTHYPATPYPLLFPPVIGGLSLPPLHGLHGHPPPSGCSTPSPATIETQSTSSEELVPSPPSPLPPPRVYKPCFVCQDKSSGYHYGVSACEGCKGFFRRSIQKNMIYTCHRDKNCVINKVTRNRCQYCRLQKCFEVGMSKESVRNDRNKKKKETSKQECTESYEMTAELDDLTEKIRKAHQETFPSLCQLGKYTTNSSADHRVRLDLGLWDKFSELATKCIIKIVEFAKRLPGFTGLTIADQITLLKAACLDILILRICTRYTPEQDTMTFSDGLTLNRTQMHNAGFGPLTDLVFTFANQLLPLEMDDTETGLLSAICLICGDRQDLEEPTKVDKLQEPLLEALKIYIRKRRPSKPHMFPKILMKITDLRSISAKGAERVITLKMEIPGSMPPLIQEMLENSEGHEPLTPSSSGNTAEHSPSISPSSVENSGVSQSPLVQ
Summary of the method: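 Transient transfection of HepG2 with multiple reporter units → chemical dosing, 24 h → total RNA isolation → RT with oligo(dT) → reporter-specific PCR, 6-FAM primer extension, HpaI digest → capillary electrophoresis. Positive direction vs DMSO control.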

Measured: AC50

Cc1cncc(C)c1
inactive: [1] | [2] | [3] | [4] | [5] | [6] | [7] | [8] | [9]

O=C1C=CC(=O)N1c1cccc(N2C(=O)C=CC2=O)c1
inactive: [1] | [2] | [3] | [4] | [5] | [6] | [7] | [10] | [9] | [11]

CC(=O)Nc1ccc(S(N)(=O)=O)cc1
inactive: [1] | [2] | [3] | [4] | [5] | [6] | [7] | [8] | [9] | [11] | [12]

C=CC(=O)OCC(CO)(COCC(COC(=O)C=C)(COC(=O)C=C)COC(=O)C=C)COC(=O)C=C
active: [3] 0.817 µM | [5] 2.89 µM | [6] 2.86 µM
inactive: [1] | [2] | [4] | [7] | [10] | [9]

Cc1cc(C(C)(C)C)c(O)c(C(C)(C)C)c1
active: [1] 51.6 µM and 20.5 µM | [2] 51 µM and 92.8 µM | [4] 57.7 µM and 60 µM | [5] 33.4 µM and 89.4 µM | [9] 27.3 µM
inactive: [3] | [6] | [8] | [10] | [9]

CCCCCCCCCCCC[N+](C)(C)CCCCCCCCCCCC
active: [2] 100 µM | [4] 10.4 µM | [5] 5.23 µM | [6] 10.4 µM | [11] 27.3 µM
inactive: [1] | [3] | [7] | [8] | [13] | [9] | [12]

CCCCc1ccc2ccccc2c1S(=O)(=O)O
active: [10] 45.4 µM | [9] 2.67 µM
inactive: [1] | [2] | [3] | [5] | [6] | [7] | [8] | [11] | [12]

NCc1cccc(CN)c1
inactive: [1] | [2] | [3] | [4] | [5] | [6] | [10] | [9]

O=C1Cc2ccccc2N1c1c(Cl)cccc1Cl
active: [4] 23.2 µM | [9] 0.517 µM
inactive: [1] | [2] | [3] | [5] | [8] | [10]

O=C(F)C(F)(F)C(F)(F)C(F)(F)C(F)F
inactive: [1] | [2] | [3] | [5] | [6] | [7] | [8] | [14] | [9]

NNc1nc(-c2ccc([N+](=O)[O-])cc2)cs1
inactive: [1] | [2] | [3] | [5] | [6] | [7] | [8] | [9] | [11]
active: [10] 5.61 µM

CCc1cccc(CC)c1N(COC)C(=O)CS(=O)(=O)O
active: [9] 7.05 µM
inactive: [1] | [2] | [3] | [5] | [6] | [7] | [8] | [13] | [11]

O=C1OC(=O)c2cc(-c3ccc4c(c3)C(=O)OC4=O)ccc21
inactive: [1] | [2] | [3] | [4] | [5] | [6] | [9] | [12]

O=C(F)C(F)(F)C(F)(F)C(F)(F)C(=O)F
inactive: [1] | [2] | [3] | [5] | [6] | [7] | [13] | [9]
